# Screening results (PubChem)
# Rows were chosen to be rich in hits. Some 3% of all compounds tested hit in one or more screens of this group.
# TRAIL sens C8: sensitizes caspase-8 expressing cells to TRAIL. NB7+C8 cells + TRAIL, ATPlite viability luminescence. inhibition (viability loss, TRAIL sensitization), % at 10 µM. 360,000 tested, 1% active. AID 624354;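 active means compounds causing at least 50% loss of cell viability in the single-dose screen, relative to plate controls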
# PPC-1+TRAIL kill: compounds killing PPC-1 cancer cells with TRAIL present (potentiator screen, no TRAIL-free arm) | PPC-1 cells + TRAIL, ATPLite viability luminescence | cell killing (% activity), % at 4 µM or 5 µM | 220,000 tested, 0.41% active;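 active means cell killing above 50% in the first pass at 4 µM, then a duplicate retest at 5 µM averaging 50% or more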;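 further: plate controls were cells with TRAIL plus DMSO for no effect and medium-only wells lacking cells for full effect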
# SENP6 block: blocks the human protease SENP6; Q9GZR1; Recombinant SENP6 catalytic domain, aminoluciferin luminescence; inhibition, % at 10 µM; 330,000 tested, 1.8% active; AID 2599;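 active means inhibition above about 50% at the single tested dose, limit read from the data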;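 further: plate controls were DMSO wells with enzyme for no effect and DMSO wells lacking enzyme for full effect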
# SENP8 block-1: SENP8 protease inhibition; Q96LD8; purified SENP8, Z-RLRGG-aminoluciferin cleavage, luminescence; inhibition, % at 10 µM; 330,000 tested, 1.2% active; in the data active means inhibition above about 50%
# Target sequence (Q96LD8 whole entry, looked up): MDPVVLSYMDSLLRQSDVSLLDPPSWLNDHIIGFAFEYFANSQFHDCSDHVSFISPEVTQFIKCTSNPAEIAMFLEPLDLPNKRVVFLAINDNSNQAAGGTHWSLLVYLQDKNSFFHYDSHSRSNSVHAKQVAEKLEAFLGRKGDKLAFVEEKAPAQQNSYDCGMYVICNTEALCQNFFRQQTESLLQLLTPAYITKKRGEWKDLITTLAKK
# SENP7 block: blocks the human protease SENP7. Q9BQF6. recombinant SENP7, Z-RLRGG-aminoluciferin luminescence, 40 min. inhibition, % at 5 µM. 330,000 tested, 1.5% active. AID 434973;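 active means inhibition above about 50% at the single test dose, limit read from the data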;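 further: plate controls were DMSO with enzyme for no effect and no enzyme buffer wells for full effect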
# Target sequence (Q9BQF6 706-1050 limits assumed): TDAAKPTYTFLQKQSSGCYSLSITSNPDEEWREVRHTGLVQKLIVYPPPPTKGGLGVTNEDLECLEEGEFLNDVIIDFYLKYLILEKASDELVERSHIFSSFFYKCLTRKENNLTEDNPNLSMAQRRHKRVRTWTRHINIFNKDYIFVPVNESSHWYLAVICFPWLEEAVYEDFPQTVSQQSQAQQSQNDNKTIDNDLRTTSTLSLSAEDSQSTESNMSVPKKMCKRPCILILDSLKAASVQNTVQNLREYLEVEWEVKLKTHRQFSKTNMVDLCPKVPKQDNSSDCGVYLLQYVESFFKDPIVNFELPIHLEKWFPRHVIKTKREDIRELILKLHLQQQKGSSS
# SENP8 block-2: blocks human SENP8 cleavage of Nedd8 substrate | Q96LD8 | recombinant SENP8, Nedd8 substrate fluorescence | 360,000 tested, 0.64% active | inhibition, % at 20 µM; in the data active means inhibition mostly above about 40%, no sharp cut-off; inactive means mostly below about 27%
# SENP8 confirm: confirmation of human SENP8 protease inhibitors | Recombinant SENP8, Z-RLRGG-aminoluciferin luminescence, 60 min | shares compounds with SENP7 block | inhibition, % at 12.5 µM | AID 488912 | 6,200 tested, 40% active;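 active means mean inhibition across replicates above about 50%, limit read from the data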
# SENP6 conf: human SENP6 inhibition, confirmed | recombinant SENP6, Z-RLRGG-aminoluciferin luminescence | inhibition, % at 12.5 µM | shares compounds with SENP7 block | 6,200 tested, 58% active
# SENP7 confirm: confirmation of human SENP7 protease inhibitors | shares compounds with SENP7 block | AID 488917 | recombinant SENP7, Z-RLRGG-aminoluciferin luminescence, 40 min | inhibition, % at 12.5 µM | 6,200 tested, 69% active
# Casp3 select: inhibits human caspase-3 in SENP selectivity test. AID 488918. 6,200 tested, 60% active. shares compounds with SENP7 block. purified caspase-3, Z-DEVD-aminoluciferin luminescence, 60 min. inhibition, % at 12.5 µM;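 active means mean inhibition above about 50%, limit read from the data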;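 further: plate controls were enzyme with DMSO for no effect and wells without caspase-3 for full effect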
# Luc interf: interferes with luciferase luminescence in SENP counter-screen; 6,200 tested, 39% active; shares compounds with SENP7 block; Pre-incubated SENP8/Z-RLRGG-aminoluciferin, luciferase luminescence interference; inhibition, % at 12.5 µM;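 active means mean inhibition above about 50% when retested at one dose, limit read from the data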;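 further: plate controls were DMSO wells with completed reaction for no effect and substrate without enzyme for full effect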
# Active calls of the source: *; · = not tested or not shown.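 How the source made its calls, unless noted: active means mean inhibition above about 50% in the one-dose retest (limit read from the data); inactive means the rest.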
SMILES,TRAIL sens C8,PPC-1+TRAIL kill,SENP6 block,SENP8 block-1,SENP7 block,SENP8 block-2,SENP8 confirm,SENP6 conf,SENP7 confirm,Casp3 select,Luc interf
CC(=O)CSc1ncnc2nc[nH]c12,12,9,-2,-11,-6,7,·,·,·,·,·
CC1=NN(C(N)=S)C(=O)C1N=Nc1ccccc1[N+](=O)[O-] (centres undefined),3,·,·,·,·,28,·,·,·,·,·
O=C(CCN1C(=O)S/C(=C/c2ccccc2)C1=O)Nc1ccc(C(=O)O)c(O)c1,25,·,57*,45,10,5,60*,55*,74*,32,65*
O=C(/C=C/c1ccccc1)Nc1cccnc1Cl,26,·,74*,66*,-1,19,69*,60*,90*,84*,73*
O=C(O)c1ccc(N/N=C/c2cn(Cc3ccccc3F)c3ccccc23)cc1,1,-12,84*,88*,47,-421,96*,95*,99*,44,40
COc1cc(OC)cc(C(=O)/C=C2\Sc3ccccc3N2C)c1,2,8,18,-14,3,-73,·,·,·,·,·
O=C(Nc1ccc2ccccc2n1)c1ccccc1Cl,37,·,88*,89*,95*,5,94*,94*,102*,94*,33
Nc1nonc1N/N=C/c1c(O)ccc2ccccc12,7,4,11,-12,6,-26,·,·,·,·,·
CCCNC(=O)c1oc2ccc3c(c2c1C)C=CC(C)(C)O3,3,·,6,-6,7,-21,·,·,·,·,·
COc1ccc(OC)c(C(=O)COC(=O)c2cccnc2SC)c1,-4,·,-1,7,-6,-194,·,·,·,·,·
Cc1cc(C)c(NC(=O)NC(=O)C(Cl)(Cl)Cl)c(C)c1,-5,3,-3,-6,6,15,·,·,·,·,·
COc1ccc(NC(=O)CCC(=O)N2CCC(c3ccccc3)=N2)cc1S(=O)(=O)N1CCCCC1,-9,·,·,·,·,-2,·,·,·,·,·
N/C(=N\OC(=O)c1ccc2c(c1)OCO2)c1ccncc1,60*,19,68*,43,60*,10,53*,48,76*,82*,60*
CCN(CC)c1ccc(C(=O)NNC(=O)CCl)cc1,5,5,2,1,8,-4,·,·,·,·,·
CCOc1ccc(/C=N/NC(=O)c2ccc(Cn3cc(Br)cn3)o2)cc1,9,19,55*,3,8,-48,22,17,57*,23,50
CCCc1cc(=O)[nH]c(SCC(=O)c2ccc3c(c2)NC(=O)CO3)n1,0,10,98*,0,6,8,-15,-10,-12,-4,-9
O=C(COc1ccc2c(c1)OCO2)Nc1nncs1,17,·,47,29,27,9,·,·,·,·,·
COn1c(SCC(N)=O)nc2ccccc2c1=O,19,8,-10,-5,3,34,·,·,·,·,·
O=C(Nc1cccc(Cl)c1)Nc1ccccc1C(=O)O,22,21,99*,97*,100*,-217,98*,101*,104*,99*,100*
CC(=O)c1ccc(NC(=O)/C(=C\c2ccccc2)NC(=O)/C=C/c2ccccc2)cc1,7,18,-4,6,2,16,·,·,·,·,·
CCOC(=O)c1[nH]c2ccc(C)cc2c1N,-2,21,50*,24,-2,-310,54*,54*,88*,82*,72*
Cc1ccc(O)c(-c2cc(-c3cccc(F)c3)n[nH]2)c1,25,27,-10,5,16,4,·,·,·,·,·
CCOC(=O)c1cnc(SCCc2ccccc2)nc1N,11,3,58*,13,28,-2,0,25,11,22,32
Cc1cccc(NC(=O)CC2Nc3cccc4cccc(c34)NC2=O)c1 (centres undefined),1,-18,83*,76*,67*,-40,12,9,-1,1,1
Cc1ccc(NC(=O)Cc2noc3ccccc23)cc1,4,-6,51*,24,44,3,47,47,74*,61*,17
SMILES,TRAIL sens C8,PPC-1+TRAIL kill,SENP6 block,SENP8 block-1,SENP7 block,SENP8 block-2,SENP8 confirm,SENP6 conf,SENP7 confirm,Casp3 select,Luc interf
O=c1[nH]c2ccccc2nc1/C=C/c1ccc(F)cc1,53*,17,64*,59*,55*,-399,26,26,23,19,10
O=[N+]([O-])c1cccc(NN=Nc2ccccc2)c1,3,·,64*,70*,69*,25,71*,69*,88*,36,67*
Cc1cc(C(=O)N/N=C2\CC(=O)c3ccccc32)c(C)n1-c1ccc(F)cc1,17,28,73*,40,21,79*,27,50,40,51*,12
CCOc1ccc(CN2CCN(C(=O)c3cccc4ccccc34)CC2)cc1,23,·,-2,8,1,13,·,·,·,·,·
CCOC(=O)C1(Cc2ccccc2)C(=O)Nc2ccccc21 (centres undefined),8,·,-15,5,-5,15,·,·,·,·,·
CN(Cc1cccc(C(F)(F)F)c1)C(=O)[C@H]1O[C@@H](n2ccc(N)nc2=O)[C@H](O)[C@@H]1O,-20,·,·,·,·,3,·,·,·,·,·
CC(=O)Nc1ccc(NC(=O)Nc2ccccc2C)cc1,-2,23,15,-2,16,27,·,·,·,·,·
O=c1oc(-c2ccco2)nc2sc3c(c12)CCCC3,21,-3,72*,42,-10,-173,66*,54*,52*,27,29
COc1ccc(-n2sc3ccc(F)cc3c2=O)cc1,-5,·,91*,91*,79*,21,96*,95*,102*,96*,92*
Cn1c(SCc2ccccc2Cl)nc2ccccc21,18,13,86*,75*,67*,39,-22,77*,95*,67*,66*
Cc1cc2c(cc1C)C(=O)NC(C)(C)C2,-9,11,-1,-4,59*,6,6,6,2,1,-3
CCOc1ccc(NC(=S)Nc2cccc3cnccc23)cc1,-4,34,87*,-3,63*,-42,13,33,22,12,16
Cc1nc(C#N)c(N/N=C/c2cccc(Cl)c2)o1,12,-2,78*,86*,11,-19,-3,91*,100*,80*,84*
CC(O)(c1cccnc1)c1nc(-c2cccc3cccnc23)cs1 (centres undefined),-1,·,·,·,·,-207,·,·,·,·,·
